The text below walks through data of PubChem BioAssay (Tox21).

A short description of assay [1]: qHTS assay for small molecules that induce genotoxicity in human embryonic kidney cells expressing luciferase-tagged ATAD5 (AID 651632). Also: nearly all actives have a fitted effect of over 15% in size. In short, it runs like this:
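Quantitative HTS in HEK293T expressing luciferase-tagged ATAD5, whose levels rise upon DNA damage. Exposure ran 16 hr at 37C and 5% CO2, with luminescence read 30 min after Amplite addition at room temperature.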

Assay [2] is described as follows: qHTS assay for small molecule agonists of the p53 signaling pathway - cell viability (AID 651633; calls by dose curve;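 also: p53RE-bla HCT reporter cells with a stable beta-lactamase p53 reporter; series mostly up to about 83 µM; nearly all actives have a fitted effect of over 30% in size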). The gist of the method: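 Viability counter-read: CellTiter-Glo luminescence (30 min, room temperature) in the same p53RE-bla plates. These plates had been exposed to compounds for 16 h at 37 C.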
The nature of assay [3]: qHTS assay for small molecules that induce genotoxicity in human embryonic kidney cells expressing luciferase-tagged ATAD5 - cell viability (AID 651634; calls by dose curve; also: nearly all actives have a fitted effect of over 25% in size). The gist of the method: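 After 15.5 hr incubation with compound at 37C, 5% CO2, HEK293T ATAD5-luciferase cells received CellTiter-Fluor reagent; fluorescence intensity was quantified following 30 min at 37C.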
A general note: Quantitative high-throughput screening tests each substance at several concentrations.

The nature of assay [4]: qHTS assay for small molecule disruptors of the mitochondrial membrane potential - cell viability (AID 720634; calls by dose curve;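 also: human HepG2 liver cancer cells; series mostly up to about 83 µM; nearly all actives have a fitted effect of over 20% in size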). In short, it runs like this:
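ATP-based luminescent viability readout (CellTiter-Glo, 30 min, room temperature) in HepG2 cells multiplexed with the m-MPI membrane potential dye; compound exposure lasted 1 hr at 37 C.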

Assay [5] can be described thus: qHTS assay to test for compound auto fluorescence at 590 nm (red) in HepG2 cells (AID 720674). In short, it runs like this: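 We screened compounds on adherent HepG2 cells, incubating them for an hour at 37 C in 5% CO2 before reading emission at 590 nm under 540 nm excitation; values reflect equivalence to Rose Bengal sodium fluorescence.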
Assay [6] is described as follows: qHTS assay to test for compound auto fluorescence at 535 nm (green) in HepG2 cells (AID 720675).
The nature of assay [7]: qHTS assay to test for compound auto fluorescence at 460 nm (blue) in HEK293 cells (AID 720678). In short, it runs like this:
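HEK293 cells (2,000/well, medium with 10% dialyzed FBS) attached 4-5 hr, then exposed to compound overnight at 37C, 5% CO2. Blue fluorescence read at 405/460 nm, with triamterene as reference fluorophore.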

Assay [8] in a line: qHTS assay to test for compound auto fluorescence at 535 nm (green) in HEK293 cells (AID 720680).
Assay [9] can be described thus: qHTS assay to test for compound auto fluorescence at 460 nm (blue) in HEK293 cell free culture (AID 720681). In short, it runs like this: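 Blue fluorescence (Ex 405/Em 460 nm, triamterene-equivalent) was read immediately after pin transfer of compound or DMSO into medium (DMEM, 10% FBS) without cells.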
Assay [10] can be described thus: qHTS assay to test for compound auto fluorescence at 535 nm (green) in HEK293 cell free culture (AID 720682). In short, it runs like this:
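DMEM + 10% FBS, cell-free; cpd or DMSO pinned in; Ex485/Em535 read; output as fluorescein-equivalent signal.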

The nature of assay [11]: qHTS assay to test for compound auto fluorescence at 590 nm (red) in HEK293 cell free culture (AID 720683). The gist of the method: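 Red-channel autofluorescence of compounds in culture medium (DMEM, 10% FBS), no cells, measured at 540/590 nm. Rose Bengal sodium is the reference fluorophore for equivalence.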
A short description of assay [12]: qHTS assay to test for compound auto fluorescence at 460 nm (blue) in HepG2 cell free culture (AID 720685). In short, it runs like this:
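Cell-free plates of MEM plus 10% FBS received 23 nL compound or DMSO vehicle; blue-channel (405/460 nm) intensity scored against triamterene as reference fluorophore.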

A short description of assay [13]: qHTS assay to test for compound auto fluorescence at 535 nm (green) in HepG2 cell free culture (AID 720686).
Assay [14] can be described thus: qHTS assay to test for compound auto fluorescence at 460 nm (blue) in HepG2 cells (AID 720687). The gist of the method:
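Blue-channel autofluorescence (Ex/Em 405/460 nm, triamterene-equivalent) was measured after 1 hr compound exposure at 37 C, 5% CO2. Cells were HepG2, plated overnight at 37 C in MEM plus 10% FBS.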

The target of assay [15] is Glucocorticoid receptor (Homo sapiens) (UniProt P04150). Description: qHTS assay to identify small molecule agonists of the glucocorticoid receptor (GR) signaling pathway (AID 720691; active = well fitted activation curve with a large enough effect in the signal ratio in the repeat runs, not every such curve was filed as active; the % refers to the signal ratio). The gist of the method: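 Cells: GR-bla HeLa, endogenous GR with stably integrated GRE-beta-lactamase reporter. Treatment 18 h, 37 C, compounds delivered in DMSO. Detection via LiveBLAzer B/G FRET substrate, 2 h RT, fluorescence intensity.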

For assay [16] the target is unchanged. Description: qHTS assay to identify small molecule antagonists of the glucocorticoid receptor (GR) signaling pathway (AID 720692; active = well fitted inhibition curve with a large enough effect in the signal ratio in the repeat runs, not every such curve was filed as active; the % refers to the signal ratio). In short, it runs like this: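 Quantitative HTS in antagonist format: HeLa cells expressing endogenous GR and a stably integrated GRE-bla reporter, stimulated with 5 nM dexamethasone (final) alongside test compounds for 18 h.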

Assay [17] in a line: qHTS assay to test for compound auto fluorescence at 590 nm (red) in HEK293 cells (AID 720679). The gist of the method: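 HEK293 cells (2,000/well, 10% dialyzed FBS) attached 4-5 hr, then dosed with compound or DMSO and incubated overnight at 37C, 5% CO2. Red fluorescence read at 540/590 nm, Rose Bengal sodium as reference fluorophore.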
Assay [18] in a line: qHTS assay to test for compound auto fluorescence at 590 nm (red) in HepG2 cell free culture (AID 720684). In short, it runs like this: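 Cell-free; medium MEM + 10% FBS; compound or DMSO added by pintool; read Ex 540/Em 590 nm; Rose Bengal sodium as red reference fluorophore.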
The nature of assay [19]: qHTS assay for small molecule disruptors of the mitochondrial membrane potential (AID 720635). Also: potency is read from the fitted curve at half-maximal effect. In short, it runs like this: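 Mitochondrial membrane potential tracked with Mito-MPS dye, red aggregates (ex 540/em 590 nm) against green monomers (ex 490/em 535 nm). Compound treatment 1 hr at 37C, dye 30 min in HepG2.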

Records with an inconclusive call do not appear. Active and inactive are the calls of the source. Unless noted, calls follow the shape of the dose curve; as a rule, active = well fitted curve in the direction sought with a large enough effect in the repeat runs; inconclusive = weak or mixed curves; inactive = no such curve, though single readings can be large; an effect the other way counts as inactive or inconclusive.

Glucocorticoid receptor (Homo sapiens), sequence (P04150 whole entry, looked up): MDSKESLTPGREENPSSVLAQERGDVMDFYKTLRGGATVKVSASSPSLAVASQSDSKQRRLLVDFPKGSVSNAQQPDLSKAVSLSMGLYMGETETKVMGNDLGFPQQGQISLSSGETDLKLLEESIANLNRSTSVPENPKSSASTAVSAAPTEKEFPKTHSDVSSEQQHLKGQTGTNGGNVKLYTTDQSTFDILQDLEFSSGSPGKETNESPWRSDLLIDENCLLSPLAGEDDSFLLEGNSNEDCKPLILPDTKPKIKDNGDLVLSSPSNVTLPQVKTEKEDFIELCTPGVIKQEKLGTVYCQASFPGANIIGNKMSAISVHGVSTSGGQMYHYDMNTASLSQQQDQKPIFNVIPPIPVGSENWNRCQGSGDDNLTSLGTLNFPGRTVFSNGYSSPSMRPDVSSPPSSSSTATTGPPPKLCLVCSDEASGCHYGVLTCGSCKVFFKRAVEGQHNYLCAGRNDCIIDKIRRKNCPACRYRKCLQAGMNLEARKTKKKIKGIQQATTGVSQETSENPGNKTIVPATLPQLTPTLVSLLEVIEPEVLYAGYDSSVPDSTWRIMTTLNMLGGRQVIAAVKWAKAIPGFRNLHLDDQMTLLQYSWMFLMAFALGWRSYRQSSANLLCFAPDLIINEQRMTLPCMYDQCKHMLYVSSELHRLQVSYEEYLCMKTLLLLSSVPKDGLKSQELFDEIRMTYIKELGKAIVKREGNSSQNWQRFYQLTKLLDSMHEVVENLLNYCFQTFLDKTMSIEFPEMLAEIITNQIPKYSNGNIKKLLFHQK

`O=Cc1c(Cl)cccc1Cl`: the Potency result in assay [1], in [2], in assay [3], in assay [4], in assay [7] and in assay [9] was “inactive” in each case. Also, the Potency entry in assay [12], in assay [14], in [15] and in assay [16] was “inactive” throughout. For the same compound, the call in assay [5], in assay [6], in assay [8], in assay [10], in [11] and in assay [13] was inactive.

Regarding `O=c1[nH]c2ccc(S(=O)CCN3CCC(Cc4ccc(F)cc4)CC3)cc2o1` (stereo not given), the Potency entry in [1], in [2], in assay [3], in assay [4], in [7] and in [9] was “inactive” in each case. Moreover, the Potency result in [12], in assay [14], in [15] and in assay [16] was “inactive” each time. The outcome in assay [5], in assay [6], in assay [17], in assay [8], in assay [10] and in assay [11] was inactive. The outcome in assay [18] and in assay [13] was inactive.

Consider `CC(C)C(OC(=O)c1ccccc1)C(C)(C)COC(=O)c1ccccc1` (stereo not given), for which the Potency entry in assay [1], in assay [2], in assay [3], in assay [7], in assay [9] and in assay [12] was “inactive” in each case. The Potency entry in assay [14] is “inactive”. Also, the Potency in assay [19] was 27.3 µM (active). Besides, the result in [5], in assay [6], in [8], in assay [10], in assay [11] and in assay [18] was inactive. Further, the result in [13] was inactive.

For `CCCCC(CC)C(=O)OCCOCCOCCOCCOC(=O)C(CC)CCCC` (stereo not given), the Potency entry in assay [1], in assay [2], in assay [3], in assay [4], in assay [7] and in assay [9] was “inactive” in each case. Also, the Potency entry in [12], in assay [14], in assay [15] and in assay [16] was “inactive” throughout. Moreover, the compound was classed as inactive in [5], in [6], in assay [17], in assay [8], in assay [10] and in assay [13].

Consider `Cc1cc(C(=C2C=CC(=Nc3ccc(S(=O)(=O)O)cc3S(=O)(=O)O)C=C2)c2ccc(Nc3ccc(S(=O)(=O)O)cc3)cc2)ccc1N`, for which the Potency result in assay [1], in assay [2], in assay [3], in assay [4], in assay [7] and in assay [12] was “inactive” each time. Also, the Potency result in assay [14] and in assay [15] was “inactive” in each case. For the same compound, the result in [5], in assay [6], in [17], in assay [8], in assay [10] and in assay [11] was inactive. Further, the outcome in assay [18] and in assay [13] was inactive.

For `Cc1ccc(/C=N/n2c(-c3ccccc3)csc2=S)cc1`, the Potency entry in assay [1], in assay [2], in assay [3], in assay [7], in [9] and in assay [12] was “inactive” throughout. The Potency entry in assay [14] and in assay [15] was “inactive” each time. Besides, the Potency in assay [19] is 18.8 µM (active). Further, the call in assay [5], in [6], in assay [17], in [8], in assay [10] and in [18] was inactive. For the same compound, the compound was called inactive in [13].

As for `COC(=O)CC(=O)C(C)(C)C`, the Potency entry in assay [1], in assay [2], in [3], in assay [4], in assay [19] and in assay [7] was “inactive” each time. The Potency entry in assay [9], in assay [12], in [14], in assay [15] and in assay [16] was “inactive” in each case. Further, the outcome in assay [5], in [17], in [8], in [10], in assay [11] and in [18] was inactive. Besides, the compound was classed as inactive in [13].
